According to the supplement of paper PMC10077471:
Whole data set: some 1,900 compounds, median “excess over highest single agent (ExcessHSA) synergy score, 6x6 matrix” near -83, cut for the lowest 2% near -370. Only a selection was taken, and the lowest values are over-represented in it overall.

Test system: NCI-H446
Experiment: excess over highest single agent (ExcessHSA) synergy score, 6x6 matrix; higher = less synergy (more negative = stronger synergy)
Conditions: 72 h; CellTiter-Glo viability

SMILES | excess over highest single agent
Cn1cc(C2=C(c3c4n(c5ccccc35)CCC(CN)C4)C(=O)NC2=O)c2ccccc21 (configuration not stated) + Cc1sc2c(c1C)C(c1ccc(Cl)cc1)=N[C@@H](CC(=O)OC(C)(C)C)c1nnc(C)n1-2 [NCGC00250412-19] | -42.8
CS(=O)(=O)c1cccc(CNc2nc(Nc3ccc4c(c3)CCC(=O)N4)ncc2C(F)(F)F)c1 + Cc1sc2c(c1C)C(c1ccc(Cl)cc1)=N[C@@H](CC(=O)OC(C)(C)C)c1nnc(C)n1-2 [NCGC00250412-19] | 58.6
Cc1cnc(Nc2cccc(CN3CCOCC3)c2)nc1Nc1cccc(S(=O)(=O)NC(C)(C)C)c1 + Cc1sc2c(c1C)C(c1ccc(Cl)cc1)=N[C@@H](CC(=O)OC(C)(C)C)c1nnc(C)n1-2 [NCGC00250412-19] | 108
N#CN=C(NCCCCCCOc1ccc(Cl)cc1)Nc1ccncc1 + Cc1sc2c(c1C)C(c1ccc(Cl)cc1)=N[C@@H](CC(=O)OC(C)(C)C)c1nnc(C)n1-2 [NCGC00250412-19] | -32.9
CN(c1ncccc1CNc1nc(Nc2ccc3c(c2)CC(=O)N3)ncc1C(F)(F)F)S(C)(=O)=O + Cc1sc2c(c1C)C(c1ccc(Cl)cc1)=N[C@@H](CC(=O)OC(C)(C)C)c1nnc(C)n1-2 [NCGC00250412-19] | -151
Cc1ccc(-c2ncn(-c3ccc(Nc4nccc(-c5cccc(N6CCOCC6)c5)n4)cc3)n2)cn1 + Cc1sc2c(c1C)C(c1ccc(Cl)cc1)=N[C@@H](CC(=O)OC(C)(C)C)c1nnc(C)n1-2 [NCGC00250412-19] | -78.7
CC(C)(O)c1cc2nc(-c3cnc(N)nc3)nc(N3CCOCC3)c2s1 + Cc1sc2c(c1C)C(c1ccc(Cl)cc1)=N[C@@H](CC(=O)OC(C)(C)C)c1nnc(C)n1-2 [NCGC00250412-19] | -253
COc1cc(OC)c(NC(=O)Nc2cc(C)on2)cc1Cl + Cc1sc2c(c1C)C(c1ccc(Cl)cc1)=N[C@@H](CC(=O)OC(C)(C)C)c1nnc(C)n1-2 [NCGC00250412-19] | -142
Cn1c2cc([S+](C)[O-])sc2c2cnn(Cc3cccc(N)c3)c(=O)c21 (configuration not stated) + Cc1sc2c(c1C)C(c1ccc(Cl)cc1)=N[C@@H](CC(=O)OC(C)(C)C)c1nnc(C)n1-2 [NCGC00250412-19] | -110
CCS(=O)(=O)Nc1ccc2[nH]c(O)c(C(=Nc3ccc(CN4CCCCC4)cc3)c3ccccc3)c2c1 + Cc1sc2c(c1C)C(c1ccc(Cl)cc1)=N[C@@H](CC(=O)OC(C)(C)C)c1nnc(C)n1-2 [NCGC00250412-19] | -393
Clc1cccc(-n2nnnc2NCc2ccccc2Oc2ccccn2)c1Cl + Cc1sc2c(c1C)C(c1ccc(Cl)cc1)=N[C@@H](CC(=O)OC(C)(C)C)c1nnc(C)n1-2 [NCGC00250412-19] | -103
C[C@H](Cc1ccc(O)c(O)c1)[C@@H](C)Cc1ccc(O)c(O)c1 + Cc1sc2c(c1C)C(c1ccc(Cl)cc1)=N[C@@H](CC(=O)OC(C)(C)C)c1nnc(C)n1-2 [NCGC00250412-19] | -373
CNC(=O)c1c(-c2ccc(F)cc2)oc2cc(N(CCO)S(C)(=O)=O)c(C3CC3)cc12 + Cc1sc2c(c1C)C(c1ccc(Cl)cc1)=N[C@@H](CC(=O)OC(C)(C)C)c1nnc(C)n1-2 [NCGC00250412-19] | -113
CN[C@H]1CCc2cc(OC)c(OC)c(OC)c2-c2ccc(OC)c(=O)cc21 + Cc1sc2c(c1C)C(c1ccc(Cl)cc1)=N[C@@H](CC(=O)OC(C)(C)C)c1nnc(C)n1-2 [NCGC00250412-19] | -167
COc1cc(C(C)C)c(Oc2cnc(NC(CO)CO)nc2N)cc1I + Cc1sc2c(c1C)C(c1ccc(Cl)cc1)=N[C@@H](CC(=O)OC(C)(C)C)c1nnc(C)n1-2 [NCGC00250412-19] | -119
CNC(=O)c1ccc2c(C(=Nc3cccc(CN(C)C)c3)c3ccccc3)c(O)[nH]c2c1 + Cc1sc2c(c1C)C(c1ccc(Cl)cc1)=N[C@@H](CC(=O)OC(C)(C)C)c1nnc(C)n1-2 [NCGC00250412-19] | 93.9
O=C(Nc1cccc(Nc2ncc(Br)c(NCCc3cnc[nH]3)n2)c1)N1CCCC1 + Cc1sc2c(c1C)C(c1ccc(Cl)cc1)=N[C@@H](CC(=O)OC(C)(C)C)c1nnc(C)n1-2 [NCGC00250412-19] | -166
OCc1ccc(-c2ccc(-c3ccc(CO)s3)o2)s1 + Cc1sc2c(c1C)C(c1ccc(Cl)cc1)=N[C@@H](CC(=O)OC(C)(C)C)c1nnc(C)n1-2 [NCGC00250412-19] | 33.9
COC(=O)c1ccc2c(C(=Nc3ccc(N(C)C(=O)CN4CCN(C)CC4)cc3)c3ccccc3)c(O)[nH]c2c1 + Cc1sc2c(c1C)C(c1ccc(Cl)cc1)=N[C@@H](CC(=O)OC(C)(C)C)c1nnc(C)n1-2 [NCGC00250412-19] | -229

SMILES | excess over highest single agent
C[C@@H](N)c1ccc(C(=O)Nc2ccnc3[nH]ccc23)cc1 + Cc1sc2c(c1C)C(c1ccc(Cl)cc1)=N[C@@H](CC(=O)OC(C)(C)C)c1nnc(C)n1-2 [NCGC00250412-19] | 125
C/C=C1\NC(=O)[C@H]2CSSCC/C=C/[C@H](CC(=O)N[C@H](C(C)C)C(=O)N2)OC(=O)[C@H](C(C)C)NC1=O + Cc1sc2c(c1C)C(c1ccc(Cl)cc1)=N[C@@H](CC(=O)OC(C)(C)C)c1nnc(C)n1-2 [NCGC00250412-19] | -38.7
CN(CC(=O)N(Cc1ccc(C2CCCCC2)cc1)c1ccc(C(=O)O)c(O)c1)S(=O)(=O)c1c(F)c(F)c(F)c(F)c1F + Cc1sc2c(c1C)C(c1ccc(Cl)cc1)=N[C@@H](CC(=O)OC(C)(C)C)c1nnc(C)n1-2 [NCGC00250412-19] | -91.4
Cc1c(CN2CCN(C(=O)[C@H](C)O)CC2)sc2c(N3CCOCC3)nc(-c3cnc(N)nc3)nc12 + Cc1sc2c(c1C)C(c1ccc(Cl)cc1)=N[C@@H](CC(=O)OC(C)(C)C)c1nnc(C)n1-2 [NCGC00250412-19] | -434
CC(=O)NCC(=O)N1[C@@H]2CC[C@H]1c1ccc(Nc3ncc(C(F)(F)F)c(NC4CCC4)n3)cc12 + Cc1sc2c(c1C)C(c1ccc(Cl)cc1)=N[C@@H](CC(=O)OC(C)(C)C)c1nnc(C)n1-2 [NCGC00250412-19] | -534
COC1=C(OC)C(=O)C(C/C=C(\C)CC/C=C(\C)CC/C=C(\C)CC/C=C(\C)CC/C=C(\C)CC/C=C(\C)CC/C=C(\C)CC/C=C(\C)CC/C=C(\C)CCC=C(C)C)=C(C)C1=O + Cc1sc2c(c1C)C(c1ccc(Cl)cc1)=N[C@@H](CC(=O)OC(C)(C)C)c1nnc(C)n1-2 [NCGC00250412-19] | -97.2
N[C@@H](Cc1ccc(O)c(O)c1)C(=O)O + Cc1sc2c(c1C)C(c1ccc(Cl)cc1)=N[C@@H](CC(=O)OC(C)(C)C)c1nnc(C)n1-2 [NCGC00250412-19] | 57.6
O=C1NC(=O)/C(=C/c2cccc(C(F)(F)F)c2)S1 + Cc1sc2c(c1C)C(c1ccc(Cl)cc1)=N[C@@H](CC(=O)OC(C)(C)C)c1nnc(C)n1-2 [NCGC00250412-19] | 75.6
CC(=O)Nc1sc2c(c1-c1nc3ccccc3s1)CNC2 + Cc1sc2c(c1C)C(c1ccc(Cl)cc1)=N[C@@H](CC(=O)OC(C)(C)C)c1nnc(C)n1-2 [NCGC00250412-19] | 354
O=C(O)C(O)Cc1ccc(O)c(O)c1 (configuration not stated) + Cc1sc2c(c1C)C(c1ccc(Cl)cc1)=N[C@@H](CC(=O)OC(C)(C)C)c1nnc(C)n1-2 [NCGC00250412-19] | -9.7
COc1cccc2nc(-c3cccs3)nc(NN3C(=O)C=C(C)C3=O)c12 + Cc1sc2c(c1C)C(c1ccc(Cl)cc1)=N[C@@H](CC(=O)OC(C)(C)C)c1nnc(C)n1-2 [NCGC00250412-19] | -408
CN1c2ccccc2C(=O)N2CCc3c([nH]c4ccccc34)[C@@H]21 + Cc1sc2c(c1C)C(c1ccc(Cl)cc1)=N[C@@H](CC(=O)OC(C)(C)C)c1nnc(C)n1-2 [NCGC00250412-19] | -226
COc1ccc(-c2ccc3ncc4c(c3c2)n(-c2ccc(N3CCNCC3)c(C(F)(F)F)c2)c(=O)n4C)cn1 + Cc1sc2c(c1C)C(c1ccc(Cl)cc1)=N[C@@H](CC(=O)OC(C)(C)C)c1nnc(C)n1-2 [NCGC00250412-19] | -20.2
C/C=C(/C)C(=O)O[C@H]1C(C)=C[C@]23C(=O)[C@@H](C=C(CO)[C@@H](O)[C@]12O)[C@H]1[C@@H](C[C@H]3C)C1(C)C + Cc1sc2c(c1C)C(c1ccc(Cl)cc1)=N[C@@H](CC(=O)OC(C)(C)C)c1nnc(C)n1-2 [NCGC00250412-19] | 104
Cc1c(CN2CCN(S(C)(=O)=O)CC2)sc2c(N3CCOCC3)nc(-c3cnc(N)nc3)nc12 + Cc1sc2c(c1C)C(c1ccc(Cl)cc1)=N[C@@H](CC(=O)OC(C)(C)C)c1nnc(C)n1-2 [NCGC00250412-19] | -334
Cc1nc(Nc2n[nH]c3c2CN(C(=O)N[C@H](CN(C)C)c2ccccc2)C3(C)C)c2sccc2n1 + Cc1sc2c(c1C)C(c1ccc(Cl)cc1)=N[C@@H](CC(=O)OC(C)(C)C)c1nnc(C)n1-2 [NCGC00250412-19] | -503
Oc1ccc(-c2ccc(-c3cc(Nc4cccc(CNC5CC5)c4)n[nH]3)cc2)c(O)c1 + Cc1sc2c(c1C)C(c1ccc(Cl)cc1)=N[C@@H](CC(=O)OC(C)(C)C)c1nnc(C)n1-2 [NCGC00250412-19] | 79.8
CO[C@H]1[C@H](O)[C@@H](O)[C@H](n2c3c(Cl)cccc3c3c4c(c5c6cccc(Cl)c6[nH]c5c32)C(=O)NC4=O)O[C@@H]1CO + Cc1sc2c(c1C)C(c1ccc(Cl)cc1)=N[C@@H](CC(=O)OC(C)(C)C)c1nnc(C)n1-2 [NCGC00250412-19] | -234
